Common to all, as to assay: NCI-60 one-dose screen, 48 h (100 = growth as untreated, 0 = no growth, -100 = all killed)
For experiment [1], the system named is HCT-15 colon. As to conditions: 10 µM unless noted.
Experiment [2] has as its system HT29 colon. The settings on record: 10 µM unless noted.
For experiment [3], the system named is SNB-75 CNS. As to conditions: 10 µM unless noted.
In experiment [4] the test system is SNB-19 CNS. As to conditions: 10 µM unless noted.
For experiment [5], the system named is U251 CNS. As to conditions: 10 µM unless noted.
Experiment [6] concerns PC-3 prostate. The settings on record: 10 µM unless noted.
In experiment [7] the test system is SK-MEL-5 melanoma. The settings on record: 10 µM unless noted.
In experiment [8] the test system is UACC-62 melanoma. The settings on record: 10 µM unless noted.
The test system of experiment [9] is LOX IMVI melanoma. The settings on record: 10 µM unless noted.
For experiment [10], the system named is SK-MEL-28 melanoma. The settings on record: 10 µM unless noted.
Experiment [11] relates to SK-MEL-2 melanoma. As to conditions: 10 µM unless noted.
In experiment [12] the test system is EKVX NSCLC. As to conditions: 10 µM unless noted.
Experiment [13] has as its system SN12C renal. As to conditions: 10 µM unless noted.
Experiment [14] has as its system UO-31 renal. The settings on record: 10 µM unless noted.
The subject of experiment [15] is TK-10 renal. As to conditions: 10 µM unless noted.
The test system of experiment [16] is ACHN renal. The settings on record: 10 µM unless noted.
For experiment [17], the system named is CAKI-1 renal. The settings on record: 10 µM.
Experiment [18] concerns A498 renal. As to conditions: 10 µM unless noted.
Experiment [19] deals with CCRF-CEM leukemia. As to conditions: 10 µM unless noted.
For experiment [20], the system named is MOLT-4 leukemia. As to conditions: 10 µM unless noted.

Compounds without any hit were thinned out: in the full panel of roughly 83,000, 20% have a hit.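 Each cell line was grown in a 96-well plate and treated with one concentration of compound for 48 hours. Values below 10 were considered active.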 Values without a mark were called inactive. Active and inactive are the calls of the source.

As to `NCCN1CCN(c2nc(-c3ccccc3)nc3nc(-c4ccccc4)oc23)CC1`, the growth in experiment [1] was -66.8% (active); in experiment [2], -52.8% (active); in [3], -77.1% (active); in experiment [4], -19.7% (active); in experiment [5] it was -51.4% (active); in experiment [6] it was 15%. The growth was 78.7% in experiment [7]; 101% in experiment [8]; -90.6% (active) in experiment [9]; -85.4% (active) in experiment [10]; 102% in experiment [11]; 2% (active) in [12]. The growth in experiment [13] was -79.4% (active); in experiment [14], -89.2% (active); in [15] it was -28.7% (active); in experiment [16], -95.4% (active); in [17], -90.1% (active); in experiment [18] it was 61.7%. Moreover, the results for the growth in experiment [19] and in [20] were 1.25% (active) and -0.256% (active), respectively.
Turning to `O=C(Cn1cc(CN2C(=O)c3ccc([N+](=O)[O-])cc3C2=O)nn1)Nc1ccc(F)cc1Cl`, the growth in experiment [1] is 99.5%; in experiment [2] it was 102%; in experiment [3], 92.6%; in experiment [4], 97.2%; in [5], 97.3%; in [6], 92.6%. The growth in experiment [7] is 101%; in experiment [8] it was 92.3%; in experiment [9], 107%; in [10] it was 99.9%; in experiment [11], 101%; in [12], 97.7%. Besides, the growth in experiment [13] is 101%; in experiment [14], 81.3%; in experiment [15], 91.2%; in experiment [16], 96.9%; in experiment [17] it was 89.9%; in [18] it was 85.8%. In addition, the results for the growth in [19] and in [20] were 95.6% and 108%, respectively.
Consider `O=C(NCCCNc1cc(-c2cn(-c3ccccc3)nc2-c2cccc(O)c2)ccn1)Nc1ccc(F)cc1`, for which the growth was -11.7% (active) in experiment [1]; 3.6% (active) in experiment [2]; 6.84% (active) in experiment [3]; 26.9% in experiment [4]; 3.22% (active) in experiment [5]; 16% in [6]. The growth in experiment [7] was -55% (active); in [8] it was 8.05% (active); in experiment [9] it was 6.07% (active); in [10] it was -61.3% (active); in experiment [11], -4.51% (active); in [12], 33.8%. Besides, the growth in [13] is 31.1%; in experiment [14] it was 6.93% (active); in experiment [15] it was 65%; in experiment [16] it was 24.8%; in experiment [17], 12.8%; in [18] it was -6.39% (active). Also, in experiment [20], the growth is 4.57% (active).
`O=C(Nc1cccc(-c2nc(-c3ccc(NC(=O)c4cccs4)cc3Cl)no2)c1)Nc1ccc(NC(=O)C2CC2)c(C(F)(F)F)c1`: the growth is 0.554% (active) in experiment [1]; -11.2% (active) in [2]; -66.4% (active) in experiment [3]; -17.7% (active) in experiment [4]; -49.7% (active) in experiment [5]; -56.3% (active) in [6]. The growth in [7] is -90.7% (active); in [8], -73.8% (active); in experiment [9], -87.1% (active); in experiment [10], -83.3% (active); in experiment [11], -50.2% (active); in experiment [12], -34.2% (active). The growth in experiment [13] was -51.8% (active); in [14], -23.6% (active); in experiment [15], -28.2% (active); in experiment [16] it was 0.236% (active); in experiment [17], -67.7% (active); in [18], -89% (active). Further, the growth in experiment [19] is 6.43% (active); in experiment [20] it was -4.78% (active).
Turning to `Nc1cc(F)ccc1NC(=O)c1ccc(NC(=O)C/C=C/c2cccnc2)cn1`, the growth in [1] was 19.8%; in experiment [2], 11.4%; in experiment [3], 31.9%; in experiment [4] it was 31.7%; in experiment [5], 17.9%; in experiment [6], 36.9%. Further, the growth in experiment [7] was -58.1% (active); in experiment [8], 5.97% (active); in [9], 16.6%; in [10], -9.71% (active); in experiment [11] it was 9.74% (active); in experiment [12], 49.7%. Also, the growth in [13] was 20.1%; in experiment [14] it was 5.53% (active); in experiment [15], 22.3%; in experiment [16] it was 31.3%; in experiment [17], 33.9%; in [18], -13.2% (active). Besides, in [20], the growth is 24.7%.
Consider `C#C[C@]1(O)CC[C@H]2[C@@H]3CC=C4c5sc(C6CC6)nc5CC[C@]4(C)[C@H]3CC[C@@]21C`, for which the growth in [1] is 50.4%; in experiment [2], 70.2%; in experiment [3], 94.8%; in experiment [4] it was 90%; in experiment [5], 66.3%; in experiment [6], 67.2%. Moreover, the growth in experiment [7] was 93.5%; in [8] it was 67.7%; in [9], 62.6%; in experiment [10], 69.3%; in [11], 90%; in [12] it was 80.1%. The growth was 86.1% in experiment [13]; 68.8% in experiment [14]; 124% in experiment [15]; 91.4% in [16]; 79.6% in experiment [17]; 99.9% in [18]. Moreover, the figures for the growth in experiment [19] and in experiment [20] were 58.7% and 46.8%, respectively.
Turning to `CC1(C)CC[C@]2(C(=O)N3CCCNCC3)CC[C@]3(C)C(=CC[C@@H]4[C@@]5(C)CCC(=O)C(C)(C)[C@@H]5CC[C@]43C)[C@H]2C1`, the growth in [1] was 103%; in experiment [2], 102%; in [3] it was 124%; in experiment [4], 98%; in experiment [5], 100%; in experiment [6], 88.2%. Further, the growth in experiment [7] is 102%; in experiment [8], 89.6%; in experiment [9], 97.2%; in experiment [10], 104%; in experiment [11], 108%; in experiment [12], 103%. Also, the growth in experiment [13] is 98.7%; in experiment [14], 95.3%; in [15], 97.1%; in experiment [16], 105%; in experiment [17] it was 89%; in experiment [18] it was 109%. In addition, the growth in [19] is 90.6%; in experiment [20], 106%.

The values are drawn from PubChem BioAssay (NCI).
